About 700 (0.21%) of roughly 340,000 compounds were called active. Many of the other results were omitted from the sample, so actives are more common in it than they were. Values without a mark were called inactive. Cut-off read from the data, not from the text of the source: active = inhibition above about 22% (passing the limit was not always enough); inactive = the rest.

This experiment deals with Mu-type opioid receptor (Homo sapiens) + Delta-type opioid receptor (Homo sapiens) (UniProt P35372+P41143). In words: OPRM1-OPRD1 heterodimer inverse agonism – cell-based, luminescence, primary screen (AID 504357).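 Note: 0% = cells with DMSO and 100% = wells without cells with DMSO.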 Particulars: cell-based MOR-DOR heterodimer luminescence, at 9.3 µM, active compounds read high.
Sequence of Mu-type opioid receptor (Homo sapiens) + Delta-type opioid receptor (Homo sapiens) (P35372 whole entry, looked up): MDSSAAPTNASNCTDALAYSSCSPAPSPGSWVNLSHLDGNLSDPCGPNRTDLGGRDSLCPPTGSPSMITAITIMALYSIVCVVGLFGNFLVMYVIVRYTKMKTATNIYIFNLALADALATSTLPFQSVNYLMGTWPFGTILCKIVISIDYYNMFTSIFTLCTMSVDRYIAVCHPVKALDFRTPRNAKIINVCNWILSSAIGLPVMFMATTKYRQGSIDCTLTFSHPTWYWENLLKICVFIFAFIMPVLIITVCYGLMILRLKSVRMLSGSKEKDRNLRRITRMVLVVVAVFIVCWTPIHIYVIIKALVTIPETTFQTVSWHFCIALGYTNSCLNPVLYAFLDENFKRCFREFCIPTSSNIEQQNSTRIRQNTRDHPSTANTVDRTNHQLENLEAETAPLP
Sequence of Mu-type opioid receptor (Homo sapiens) + Delta-type opioid receptor (Homo sapiens) (P41143 whole entry, looked up): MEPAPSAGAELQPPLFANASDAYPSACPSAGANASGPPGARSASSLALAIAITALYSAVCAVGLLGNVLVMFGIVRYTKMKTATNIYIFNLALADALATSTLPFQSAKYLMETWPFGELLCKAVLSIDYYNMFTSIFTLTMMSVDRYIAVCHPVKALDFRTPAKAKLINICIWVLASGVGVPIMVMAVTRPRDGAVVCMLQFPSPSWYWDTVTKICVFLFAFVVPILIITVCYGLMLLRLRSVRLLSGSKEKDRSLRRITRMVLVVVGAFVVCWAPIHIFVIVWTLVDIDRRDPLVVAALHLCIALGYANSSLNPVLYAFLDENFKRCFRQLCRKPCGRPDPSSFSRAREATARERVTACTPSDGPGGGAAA
As to `COC(=O)c1cccc(C(=O)N2CCCC(Nc3ccc4c(c3)OCCO4)C2)c1` (stereo not given), the inhibition (in general, the change of the read-out against control, counted positive when it falls) is -2.83%.

On to `COc1cccc(-c2ccc(C#N)c(SCC(=O)NCCc3ccc(Cl)cc3)n2)c1`, for which the inhibition is -45.6%.

Consider `CCOc1ccc(NC(=O)c2ccc(NC(=O)C3CCCO3)cc2)cc1` (stereo not given), for which the inhibition is 12.6%.

Consider `Cc1nc2nc(SCC(=O)Nc3cccc(F)c3)[nH]c2cc1Br`, for which the inhibition is -28.8%.

As for `CC(C)(C)SCCSC1=CC(=O)CC(c2ccccc2)C1` (stereo not given), the inhibition was -50%.

As for `O=C(CN1CCCSc2ccccc21)N1CCN(S(=O)(=O)c2cccc(F)c2)CC1`, the inhibition is 9.06%.

On to `Cc1cc(NC(=O)CN2CCC(O)(c3cccc(F)c3)CC2)no1`, for which the inhibition was 10.8%.

Take `CSc1ccccc1C(=O)OCC(=O)N1CCN(C(C)=O)CC1`: the inhibition is 12.6%.

In the case of `COC(=O)c1scc(C)c1NC(=O)CSc1ccc(Cl)cc1`, the inhibition was 0.66%.

In the case of `O=C1c2ccccc2C(=O)N1c1ccccc1S(=O)C(F)(F)F` (stereo not given), the inhibition was 1.53%.

As to `Cc1ccc(CN(C(=O)c2sc3ccccc3c2Cl)C2CCS(=O)(=O)C2)cc1` (stereo not given), the inhibition is -141%.

Consider `CCCCC(=O)NNC(=S)NC(=O)C(c1ccccc1)c1ccccc1`, for which the inhibition was 27.8% (active).

For `CCCNC(=O)CCn1cc(-c2ccc(OC)cc2)nc1CCN`, the inhibition is 7.6%.

Turning to `COC(=O)C1=C(C(=O)OC)[C@@H]2N(C)c3ccccc3[C@@]23C[C@@H](C(=O)OC)N(C(=O)c2ccco2)C3=N1`, the inhibition was 7.48%.

As to `O=C(NNC(=O)c1ccc(Cl)cc1Cl)c1cccs1`, the inhibition is 2.42%.

As for `CC(=O)Nc1ccc(S(=O)(=O)N2CCN(c3ccc([N+](=O)[O-])c(NCCN4CCOCC4)c3)CC2)cc1`, the inhibition was 4.65%.

For `Oc1ccc(N=Nc2nccs2)c(O)c1`, the inhibition was 37.2% (active).

In the case of `OCC[C@H]1C[C@H](O)[C@@H](O)[C@]2(CCCCO2)O1`, the inhibition is 1.27%.

In the case of `COC(=O)CSc1nc2c(c(C3CC=CCC3)c1C#N)CCC2` (stereo not given), the inhibition was 0.33%.

Consider `FC(F)(F)C1CCCN(c2nsc3ccccc23)C1` (stereo not given), for which the inhibition was 11.2%.

For `CC1CCCCC1NC(=O)COC(=O)Cc1ccc(Cl)cc1` (stereo not given), the inhibition was 21.7%.

Regarding `C[n+]1ccc(C(=O)NCc2ccccc2)cc1`, the inhibition was -0.68%.

On to `Cn1ccs/c1=N\S(=O)(=O)c1ccc(C(C)(C)C)cc1`, for which the inhibition is 4.78%.

For `CC(C)NC(=O)CSc1nnc(COc2ccccc2Cl)o1`, the inhibition was 16.3%.

On to `Cc1nc2cc(NC(=O)CSc3nc4c(C)cccc4cc3C#N)ccc2s1`, for which the inhibition was 12.7%.

For `CCOc1ccc(S(=O)(=O)N2CCCC(C(=O)N3CCC(C(N)=O)CC3)C2)cc1Cl` (stereo not given), the inhibition is 5.16%.

As for `CCOC(=O)CN1C(=O)C(O)(CC(=O)c2ccccn2)c2ccccc21` (stereo not given), the inhibition was 49.5% (active).

With `O=C1N=C(N2CCOCC2)CS1`, the inhibition was 0.02%.

In the case of `O=C(CN1C(=O)C2C3C=CC(C3)C2C1=O)NCC1COc2ccccc2O1` (stereo not given), the inhibition was -16.6%.

Turning to `CN(C)c1cc(N)c2ccccc2n1` (tested in a mixture with another compound), the inhibition is 9.35%.

For the compound `O=C(CCc1nc2sc3c(c2c(=O)[nH]1)CCCC3)NCC(=O)Nc1ccccc1Br`, the inhibition was 17%.

With `Cc1ccc(S(=O)(=O)NC[C@H]2O[C@@H](n3cnc4c(N)ncnc43)[C@H](O)[C@@H]2O)s1`, the inhibition was 16.3%.

On to `CN(CC(=O)O)C(=O)c1ccccc1`, for which the inhibition is 10.9%.

On to `Cc1ccccc1NC(=O)CSC1=NCCN1`, for which the inhibition is 6.55%.

Turning to `CCOC(=O)c1cccc(NC(=O)C2CCN(c3ncnc4c3nc3n4CCCCC3)CC2)c1`, the inhibition was -0.14%.

Turning to `COC(=O)Cc1c(-c2[nH]c3ccccc3c2CC(=O)OC)[nH]c2ccccc12`, the inhibition is 42.2% (active).

As for `CCCOC(=O)Cc1c(O)c2ccccc2[nH]c1=O`, the inhibition is 15.1%.

`CCN(CC)C(=O)CN(c1cccc(OC)c1)S(=O)(=O)c1ccc(C)cc1`: the inhibition was 13%.

As for `COC(=O)c1c(NC(=O)C(=O)N2CCCCC2)sc2c1CC(C)(C)OC2`, the inhibition is -12.8%.

In the case of `Cc1ccc(Cc2nnc(SCC(=O)Nc3ccc(C)cc3C)[nH]c2=O)cc1`, the inhibition is -25.8%.

With `COc1cc(C(=O)OC(C)C(=O)NCC2CCCCC2)cc(NC(=O)c2ccco2)c1OC` (stereo not given), the inhibition is -157%.

Regarding `O=C(COC(=O)Cn1cnc2ccccc2c1=O)NCC12CC3CC(CC(C3)C1)C2`, the inhibition is 0.67%.

`O=C1C(=O)N(CC2COc3ccccc3O2)c2ccccc21` (stereo not given): the inhibition is 35.1% (active).

For the compound `Cc1ccc(S(=O)(=O)N(C)c2ccc(OCC(=O)NC3=NCCS3)cc2)cc1`, the inhibition is 7.13%.

`O=C1c2ccccc2C(=O)N1CCOc1ccc(F)cc1`: the inhibition was -0.37%.

Turning to `CN(/N=C/c1ccccc1)C(=S)c1ccccc1`, the inhibition was -3.87%.

In the case of `COC(=O)c1cc2occc2n1Cc1nc(-c2ccccc2C)oc1C`, the inhibition was -3.9%.

Regarding `CCOc1ccc(NC(=O)c2cccc3c2C(=O)N(CC2CCCO2)C3)cc1` (stereo not given), the inhibition is 23.6% (active).

Turning to `CNS(=O)(=O)c1ccc(N2CCCC2=O)c([N+](=O)[O-])c1`, the inhibition was -2.31%.

Turning to `O=S(=O)(NCc1ccccc1)c1ccc(S(=O)(=O)N2CCCC2)cc1`, the inhibition was 7.6%.

Regarding `Cc1cccc(C)c1Nc1c(-c2ccccc2O)nc2ncccn12`, the inhibition is 5.45%.

Regarding `O=S(=O)(c1ccc(Br)cc1)n1ccc2ccccc21`, the inhibition was -60.1%.

For `O=C(NCC1COc2ccccc2O1)C1(c2ccccc2)CCCC1` (stereo not given), the inhibition is 4.79%.

Take `O=C(O)C(=Cc1ccccc1[N+](=O)[O-])c1ccccc1`: the inhibition is 9.45%.

In the case of `COc1cccc(C(CC(=O)NCCN2CCOCC2)NS(=O)(=O)c2ccc(C)cc2)c1OC` (stereo not given), the inhibition is 4.11%.

Turning to `COc1ccccc1C(=O)NC(=O)COC(=O)c1ccco1`, the inhibition is 3.92%.

With `CCn1cc(CCC(=O)NCc2ccc(F)cc2)c2ccccc21`, the inhibition is -13.5%.

For `O=C1NC(=O)C(CCc2ccccc2)(c2ccccc2)N1` (stereo not given), the inhibition was 16.3%.

For `Cc1cccc(C)c1NC(=O)CN(C)C(=O)CCC(=O)c1ccccc1`, the inhibition is 3.3%.

`CCOC(=O)c1sc(-c2cccc([N+](=O)[O-])c2)cc1N`: the inhibition is -25.6%.

Take `COc1cc2sc(C)nc2cc1C`: the inhibition is -8.04%.

Turning to `COc1cccc(CNC(=O)C2CCCN(S(=O)(=O)N3CC(C)CC(C)C3)C2)c1` (stereo not given), the inhibition was 16%.

For the compound `O=C(Cc1c(Cl)cccc1Cl)NC1CC1`, the inhibition was 1.58%.

For `Cc1cccc2c1N(CCOc1ccccc1)C(=O)C2=O`, the inhibition is 55.7% (active).

`O=[N+]([O-])/C=C/c1ccc2c(ccn2Cc2ccccc2)c1`: the inhibition is 38.9% (active).

Regarding `COc1ccccc1N1CCN(CC(=O)Nc2ccnn2C2CCCC2)CC1`, the inhibition was 0.88%.

On to `CCSC1=NCCN1S(=O)(=O)c1ccc(F)cc1`, for which the inhibition was 2.33%.

Take `CSc1ccc(Cl)c(C(=O)OCC(=O)N2CCNC2=O)c1`: the inhibition is 16.2%.

In the case of `CC[C@]1(C(=O)OC)[C@H]2C(=O)N(Cc3ccccc3)C(=O)[C@H]2[C@H]2CN=C(SCc3ccc(Cl)cc3)N21`, the inhibition is -1.44%.

With `O=C(NCCN1CCOCC1)/C(=C/c1ccc(F)cc1)NC(=O)c1ccccc1`, the inhibition was 18.7%.

As for `CCCCCCCCCCCCN1[C@@H](CC(C)=O)c2cc(F)cc(F)c2S1(=O)=O`, the inhibition was 8.79%.

Consider `NNc1cccc(C=Cc2ccccc2)cc1=O`, for which the inhibition was -23.2%.

With `O=C(/C=C/c1ccc(Cl)cc1)NCCCn1ccnc1`, the inhibition is 1.46%.

In the case of `CCN(CC(=O)NCc1ccco1)S(=O)(=O)c1ccc(F)cc1`, the inhibition is -7.35%.

For `O=C(NC1CCCCCCC1)c1cccs1`, the inhibition was -15.7%.

For `Cc1ccc(Nc2nnc(SC(C)C(=O)NC3CC3)s2)cc1` (stereo not given), the inhibition is 5.95%.

Regarding `CC(C)OC(=O)CN1C(=O)C(=O)c2ccccc21`, the inhibition is 96.4% (active).

On to `Cc1cccc(CC2(O)C(=O)Nc3ccccc32)n1` (stereo not given), for which the inhibition was 15.9%.

As to `O=C(C1CC(=O)N(c2ccc(F)cc2)C1)N1CCN(c2ccccc2)CC1` (stereo not given), the inhibition is 14%.

`Cc1nccn1CCC1CCCCN1C(=O)CCc1nnc(-c2ccsc2)o1` (stereo not given): the inhibition was 11.7%.

On to `Cc1cc(C)c(S(=O)(=O)n2cc(C(C)C(N)C(=O)O)c3ccccc32)c(C)c1` (stereo not given), for which the inhibition is 8.06%.

On to `CC(=O)N1c2ccc(S(=O)(=O)N3CCCC(C(=O)Nc4ccc(C)cc4C)C3)cc2CC1C` (stereo not given), for which the inhibition is -10.6%.

`Cc1cccc(NC(=O)NC2(C)CCS(=O)(=O)C2)c1` (stereo not given): the inhibition was -1.39%.

As for `N#C/C(=C/c1ccc(Cl)cc1)NC(=O)c1ccccc1`, the inhibition was -2.56%.

With `Nc1nnc(C2CCCC2)s1`, the inhibition was 11.4%.

In the case of `Cc1cc(OC(=O)c2ccccc2)c([N+](=O)[O-])c(=O)[nH]1`, the inhibition is -3.39%.

Take `CCN(CCCNC(=O)C1CCN(S(=O)(=O)c2cnc[nH]2)CC1)c1ccccc1`: the inhibition was -0.9%.

For `Cc1cc(Cl)c(S(=O)(=O)NCc2cccnc2)cc1OCC(N)=O`, the inhibition is 11.2%.

As for `CC(NC(=O)c1ccccc1)C(=O)Nc1ccccc1` (stereo not given), the inhibition was 19.2%.

Consider `CCN1C[C@@H]2[C@@H]3C(=O)N(Cc4ccccc4)C(=O)[C@@H]3[C@](C)(C1=O)N2C(=O)c1ccc(C(C)(C)C)cc1`, for which the inhibition was 0.58%.

Take `Cc1cccc(C2c3[nH]c4ccccc4c3CCN2C(=O)c2cc(-c3cccn3C)n[nH]2)n1` (stereo not given): the inhibition was -17.1%.

Regarding `CN(C)/C=C1/Nc2ccccc2C1=O`, the inhibition is 34.7% (active).

Regarding `Cc1ccc(NC(=O)c2cccs2)cc1S(=O)(=O)N(C)C`, the inhibition was 0.25%.

With `O=C(CNC(=O)c1ccccc1Br)NCCSc1ccc(Br)cc1`, the inhibition is 3.63%.

Take `COCC(C)OC(=O)c1c(N)n(CCCN2CCOCC2)c2nc3ccccc3nc12` (stereo not given): the inhibition was 10.3%.

The values are drawn from PubChem BioAssay AID504357 (The Scripps Research Institute Molecular Screening Center, 2011).
